Hits are enriched below; roughly 0.74% of the tested compounds scored in any of these assays.
p-CIP stab down = p/CIP-EGFP fusion destabilizers, primary screen, fluorescence, F442A cells | Q05BA5 | 16 h | decrease of EGFP signal, % at 10 µM | 0.01% of 290,000 active;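 active = EGFP signal decrease of at least 30% at 10 µM or well 3 SD below plate mean, unless failing retest; inactive = the rest, including hits failing retest or dose response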
HMGR II inh = inhibitors of E. faecalis class II HMGR, primary screen, biochemical, Enterococcus faecalis. purified E. faecalis HMGR, NADPH absorbance 340 nm kinetic. inhibition, % at 10 µM. AID 1066, 2008. 0.41% of 190,000 active;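 active = inhibition above a set limit, the median over all tested compounds plus 3 SD, cut at about 9.5% in these data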;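 note: enzyme runs in reverse so mevalonate oxidation gives rising NADPH absorbance; 0% = complete reaction with DMSO and 100% = background rate lacking mevalonate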
Redox H2O2 prof = compounds producing H2O2 with reducing agent – biochemical, NIH compound library profiling, artefact control for MLSCN library redox annotation, primary screen | 0.03% of 200,000 active | activation, % at 10 µM | AID 878, 2007 | DTT-dependent redox cycling H2O2, phenol red/HRP absorbance; 100% = 100 µM peroxide control, 0% = buffer;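 active = activation of at least 50% relative to the plate's high and low controls in the primary single-dose screen; inactive = activation below 50%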;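 note: compound incubated with DTT at 0.8 mM final as the reducing agent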
p97 inhibitor = inhibitors of human p97 ATPase, primary screen, biochemical; Transitional endoplasmic reticulum ATPase (Homo sapiens), P55072; recombinant p97 ATPase, Kinase-Glo ATP luminescence, 3 h; inhibition, % at 8 µM; 0.42% of 220,000 active; in the data active = inhibition above about 15%;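 note: 0% = DMSO vehicle and 100% = wells lacking enzyme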
Furin inh = human furin inhibitors, primary screen, biochemical, fluorescence intensity | P09958 | purified furin, fluorogenic substrate cleavage | inhibition, % at 20 µM or 30 µM | 0.061% of 220,000 active | AID 463115, 2010; in the data active = inhibition above about 25%
Tb hexokinase = Trypanosoma brucei hexokinase 1 inhibitors, primary screen, biochemical, G6PDH-coupled NADH absorbance, MLSCN library. recombinant TbHK1, G6PDH-coupled NADH A340. inhibition, % at 10 µM. 0.11% of 220,000 active. AID 1430, 2008;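 active = inhibition of 50% or more in the single-dose primary screen; inactive = inhibition below 50%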
Numbers without * were called inactive; · = not tested or not shown.

SMILES | p-CIP stab down | HMGR II inh | Redox H2O2 prof | p97 inhibitor | Furin inh | Tb hexokinase
CCCCn1c(N)c(N(CC)C(=O)CN2C(=O)NC(C)(c3ccccc3)C2=O)c(=O)[nH]c1=O (stereo not drawn) | -20 | · | · | · | · | ·
COC(=O)c1ccc(Cn2nc(C)c(Cl)c2C)o1 | -29 | -1 | 3 | 4 | 29* | 4
N#CCN1CCC2(O)CCCCC2C1c1ccc2c(c1)OCO2 (stereo not drawn) | -6 | · | · | 5 | -32 | -11
N/C(Cc1nc(-c2ccc(Cl)cc2)cs1)=N/O | -10 | · | · | 6 | -4 | -6
Cc1cc(-c2nnc(SCC(=O)Nc3ccccc3C)n2N)n[nH]1 | -7 | · | · | · | · | ·
COC(=O)c1ccc(C2c3c(oc4ccc(Cl)cc4c3=O)C(=O)N2CCN2CCOCC2)cc1 (stereo not drawn) | -10 | · | · | -5 | -13 | -23
O=C(NC1CCSc2ccccc21)c1ccccc1Br (stereo not drawn) | -10 | · | · | · | · | ·
O=C(COc1cccc([N+](=O)[O-])c1)N/N=C/c1ccco1 | -3 | 9.6* | -2 | -1 | -15 | -6
Cc1cc(Br)ccc1SCC(=O)OC/C(O)=C(\C#N)c1nc2ccccc2[nH]1 | -10 | · | · | 7 | -26 | -11
CC(C)[C@H](NC(=O)OCc1ccccc1)C(=O)OCc1cc(=O)oc2cc(O)ccc12 | 8 | · | · | · | · | ·
Cc1nc(SCC(=O)c2ccc(Cl)cc2)c([N+](=O)[O-])[nH]1 | -7 | -2 | -6 | 2 | -9 | -9
S=C(Nc1cccnc1)Nc1cccc2cnccc12 | 52* | -8 | 0 | 9 | -10 | 4
CCOCC(=O)OCC(=O)Nc1cc(OC)c([N+](=O)[O-])cc1C | -15 | 21* | 0 | 1 | -20 | -13
COc1ccc(/C=C(/C#N)S(=O)(=O)c2ccc(C)cc2)cc1 | -4 | 40* | 0 | 0 | 1 | -29
Cc1ccc(C)c(N=C2CCCN2Cc2ccccc2)c1C#N | -2 | 13* | 1 | 2 | 3 | -5
COc1ccc(NC(=O)CSc2nncs2)cc1S(N)(=O)=O | 2 | · | · | -3 | -10 | -5
CCOC(=O)N/N=C\c1ccc([N+](=O)[O-])s1 | 6 | 11* | 0 | 8 | -23 | -3
O=C(N/N=C/c1ccc(-c2ccc(S(=O)(=O)Nc3ncccn3)cc2)o1)c1cc2ccccc2cc1O | -5 | -3 | 0 | 15* | 12 | -36
Cc1c(C(=O)N2CCc3ccccc32)cnn1C | -1 | 11* | 0 | 3 | -29 | -7
CCOC(=O)N1CCN(C(=O)c2ccc(CS(=O)Cc3ccc(C)cc3)o2)CC1 (stereo not drawn) | -8 | · | · | · | · | ·
CC1(NC(=S)Nc2ccccc2)CCS(=O)(=O)C1 (stereo not drawn) | 2 | · | · | 4 | -24 | -6
CC(C)c1ccc(C(=O)NNC(=O)C2CC=CCC2C(=O)O)cc1 (stereo not drawn) | -2 | -3 | -1 | -6 | -9 | 5
Cc1ccccc1S(=O)(=O)Cc1ccc(C(=O)NCCCN2CCCC(C)C2)o1 (stereo not drawn) | -6 | · | · | · | · | ·
COc1ccccc1-n1cnnc1SCC(=O)N1CC(=O)Nc2ccccc21 | -14 | 9.6* | 1 | 1 | -15 | 1
O=C(O)CCCCCn1c(SCC(=O)c2ccc(O)c(O)c2)nc2ccsc2c1=O | 5 | 13* | -1 | 2 | -2 | -8
SMILES | p-CIP stab down | HMGR II inh | Redox H2O2 prof | p97 inhibitor | Furin inh | Tb hexokinase
c1ccc(OCCSc2nc3ccccc3[nH]2)cc1 | -12 | 13* | 0 | 1 | -4 | 7
O=C(Cn1c(-c2ccccc2)noc1=O)Nc1ccc(S(=O)(=O)N2CCOCC2)cc1 | -2 | -10 | 1 | -6 | -3 | 5
O=C(CN1C(=O)c2ccccc2C1=O)Nc1sc2c(c1C(=O)NCc1ccco1)CCCC2 | -3 | -2 | 2 | 5 | 29* | -6
Cc1ccc(S(=O)(=O)N2CCC(=O)N(C(CO)Cc3ccccc3)CC2)cc1 (stereo not drawn) | 4 | 12* | 1 | 4 | -20 | -1
CSc1cccc(CN2CCN(Cc3ccccc3)C(CCO)C2)c1 (stereo not drawn) | 8 | -9 | -1 | 5 | -18 | 2
O=C(CSc1nnc(Cn2c(=O)sc3ccccc32)n1-c1ccccc1)Nc1nccs1 | -10 | -7 | -1 | 15* | -16 | 1
COc1ccc(C(=O)NNS(=O)(=O)c2ccc(OC)cc2)cc1 | -10 | · | · | · | · | ·
Cc1ccccc1C(=O)NC(C)C(c1cccs1)N1CCOCC1 (stereo not drawn) | -5 | -7 | -1 | 11 | -31 | -2
CCN(Cc1ccncc1)C(=O)CCc1nnc(CCc2ccccc2OC)o1 | -15 | -10 | -1 | 8 | -19 | -7
COc1cccc(CN2CC(C(=O)N3CCOCC3)CCC2=O)c1 (stereo not drawn) | 4 | · | · | · | · | ·
COc1cc(S(=O)(=O)N2CCC(c3nc4ccccc4s3)CC2)ccc1S(=O)(=O)NC1CCCC1 | -3 | 14* | 0 | -1 | -8 | -9
Cc1ccnc(SCc2cc(=O)c(OC(=O)c3ccc(Cl)c([N+](=O)[O-])c3)co2)n1 | -8 | -9 | 0 | -4 | 25* | 31
CC(/C=C/c1ccccc1)=N/NC(=O)c1cnccn1 | -11 | -3 | 1 | 4 | 27* | -44
C#CCOCCOCCOCCNc1nc(N2CCN(C(=O)[C@H](C)n3cc(CCCN=C(N)N)nn3)CC2)nc(N2CCN(C(=O)[C@H](CCCCN)n3cc(CCCC)nn3)CC2)n1 | 2 | 10* | 0 | 6 | -25 | 28
Cc1ccc(OCC(O)CN2CCOCC2)cc1 (stereo not drawn) | -1 | · | · | · | · | ·
COC(=O)c1ccc(NC(=O)CN(C)Cc2cccc(F)c2)cc1 | 8 | 11* | 0 | 0 | -26 | -2
O=C(NCCOc1ccccc1Cl)C(=O)c1c[nH]c2ccccc12 | 6 | 17* | 0 | -1 | -23 | 0
Cc1ccnc(NCc2ccc(Cl)cc2)c1 | -2 | · | · | · | · | ·
CCCCC(=O)Nc1ccc(NC(=O)c2ccccc2[N+](=O)[O-])cc1OC | -4 | -3 | 0 | 8 | -11 | 29
CCOC(=O)C(CC)Sc1nc2c(c(=O)[nH]c(=O)n2C)n1C/C=C(/C)Cl (stereo not drawn) | -2 | -2 | 3 | -1 | 28* | 5
O=C(C1CC1)N1CCC(C(O)(c2ccccc2)c2ccccc2)CC1 | -10 | -4 | 0 | -3 | -12 | -15
COc1ccc(S(=O)(=O)N(C)C)cc1NC(=O)CSc1nnc(-c2cccnc2)o1 | -2 | 13* | 0 | 0 | -26 | -5
CS(=O)(=O)N(CC(=O)N1CCc2ccccc2C1)c1ccccc1Br | -2 | · | · | · | · | ·
